Bioassay records: PubChem, SRMLSC
DPM-DC inhibit: inhibitors of Streptococcus pneumoniae diphosphomevalonate decarboxylase; purified DPM-DC, PK/LDH coupled NADH fluorescence; calls only at 10 µM; 65,000 tested, 0.49% active; AID 556;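 active = the 320 compounds with the highest percent inhibition in the single-dose primary screen, excluding strongly autofluorescent ones, cut at about 32% in these data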;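 also: kinetic rate of NADH fluorescence loss reporting ADP formed by the decarboxylase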
Spn PMK inh: blocks S. pneumoniae phosphomevalonate kinase | purified PMK, PK/LDH-coupled NADH absorbance 340 nm | inhibition, % at 10 µM | 65,000 tested, 0.49% active;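 active = top-ranked compounds by inhibition in the single 10 µM screen, taking a fixed number of the strongest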;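 also: 0% = full reaction with DMSO carrier and 100% = background rate without enzyme reaction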
NADH enzymes: blocks coupling enzymes of NAD/NADH assays; 65,000 tested, 0.02% active; coupled PK/LDH NADH assays, four targets; IC50, µM (titrated, usually from 10 µM), for the others: top-dose inhibition;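 active = single-dose screening hits from any of four coupled enzyme assays that gave an IC50 when retested across doses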;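 also: the DPM-DC format reads NADH fluorescence rather than 340 nm absorbance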
A340 absorber: absorbance at 340 nm; compound absorbance at 340 nm, fold over control; AID 708; fold change at 10 µM; 65,000 tested, under 10 active;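 active = at 10 µM dose, initial 340 nm absorbance at least 2 fold that of control wells; inactive = change under 2 fold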;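 also: initial absorbance extrapolated from kinetic A340 decline of NADH oxidation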
MK inhibit: inhibitors of Streptococcus pneumoniae mevalonate kinase; purified MK, PK/LDH-coupled NADH absorbance 340 nm; inhibition, % at 10 µM; 65,000 tested, 0.48% active;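 active = ranked among the strongest by inhibition in the single 10 µM screen, a fixed top-ranked set picked for dose follow-up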
Fluor 339 460: intrinsic fluorescence of library compounds, ex339/em460 – biochemical, MLSMR library, data from DPM-DC assay, artefact control, profiling panel | compound autofluorescence, ex339/em460 nm, NADH buffer; active compounds read high; 1 = no-compound wells, NADH background | fluorescence fold increase at 10 µM | 65,000 tested, 5.5% active | AID 709;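 active = at 10 µM, mean starting fluorescence two-fold or more over control wells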;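 also: signal is the first read of a kinetic run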
An asterisk follows results filed as active. This is a sample that favours compounds with a hit; in the whole collection about 6.3% have one here.

CC(=O)c1cccc(S(=O)(=O)N(Cc2cc3cc4c(cc3[nH]c2=O)OCCO4)CC2CCCO2)c1 (stereo not given) was read as DPM-DC inhibit inactive, Spn PMK inh 12, NADH enzymes 8%, A340 absorber 1.1, MK inhibit 3 and Fluor 339 460 1.4.
Screening O=C(O)c1c[nH]c2ccc(S(=O)(=O)N3CCN(c4ccc(F)cc4)CC3)cc2c1=O returned DPM-DC inhibit inactive, Spn PMK inh 10, NADH enzymes 2%, A340 absorber 1, MK inhibit 0 and Fluor 339 460 1.2.
`Cc1c(O)c(CN2CCCC(C)C2)cc2c3c(c(=O)oc12)CCC3` (stereo not given) gave Spn PMK inh 3, NADH enzymes 4%, A340 absorber 1, MK inhibit 6 and Fluor 339 460 2.5*.
`CC(=O)Nc1nc2n(n1)C(c1ccc(Cl)cc1)C=C(C)N2` (stereo not given) gave Spn PMK inh 20, NADH enzymes 10%, A340 absorber 1, MK inhibit 0 and Fluor 339 460 4.9*.
N#Cc1nc(-c2ccc(OCc3ccccc3)cc2)oc1NCCCn1ccnc1 was read as Spn PMK inh 15, NADH enzymes 14%, A340 absorber 1, MK inhibit 12 and Fluor 339 460 4*.
O=C(CN1CCC2(CC1)OCCO2)c1ccc2cc[nH]c2c1 was read as DPM-DC inhibit inactive, Spn PMK inh 13, NADH enzymes 10%, A340 absorber 1.1, MK inhibit 0 and Fluor 339 460 3.2*.
O=C(Nc1ccc(Cl)cc1C(=O)Nc1ccc(Br)cn1)c1ccco1 was read as DPM-DC inhibit inactive, Spn PMK inh 4, NADH enzymes 3%, A340 absorber 1.1, MK inhibit 5 and Fluor 339 460 2.3*.
`COc1ccc2[nH]c(=O)c(CN(Cc3ccco3)C(=O)c3ccccc3)cc2c1` gave Spn PMK inh 8, NADH enzymes 8%, A340 absorber 1.1, MK inhibit 8 and Fluor 339 460 3.7*.
For c1ccc(-c2cc3c(ccc4nonc43)nn2)cc1 the results were DPM-DC inhibit inactive, Spn PMK inh 0, NADH enzymes 0%, A340 absorber 1.1, MK inhibit 0 and Fluor 339 460 1.1.
CC(C)(C)C1CCc2onc(C(=O)N3CCOCC3)c2C1 (stereo not given) was read as DPM-DC inhibit inactive, Spn PMK inh 19, NADH enzymes 8%, A340 absorber 0.97, MK inhibit 6 and Fluor 339 460 1.1.
For CCOc1ccc2[nH]c(=O)c(CN(CCOC)C(=O)N3CCOCC3)cc2c1 the results were Spn PMK inh 13, NADH enzymes 4%, A340 absorber 1, MK inhibit 1 and Fluor 339 460 3*.
For Cc1cc(/C=C(/C#N)c2cccc(F)c2)c(C)n1-c1cccnc1 the results were DPM-DC inhibit inactive, Spn PMK inh 0, NADH enzymes 4%, A340 absorber 1.1, MK inhibit 1 and Fluor 339 460 1.2.
`O=C1C2C3C=CC(CO)(O3)C2C(=O)N1c1ccccc1-c1ccccc1` (stereo not given) gave DPM-DC inhibit inactive, Spn PMK inh 5, NADH enzymes 10%, A340 absorber 1, MK inhibit 16 and Fluor 339 460 1.1.
`CN(C)c1oc(-c2ccccc2)nc1C#N` gave Spn PMK inh 20, NADH enzymes 14%, A340 absorber 1.1, MK inhibit 8 and Fluor 339 460 2.1*.
Cc1cccn2c(=O)c3cc(C(=O)N4CCc5ccccc5C4)n(C)c3nc12 was read as Spn PMK inh 10, NADH enzymes 8%, A340 absorber 1.1, MK inhibit 5 and Fluor 339 460 5*.
Screening CCN1CCN(c2cc(C)c3cc(NC(=O)c4cnccn4)ccc3n2)CC1 returned DPM-DC inhibit inactive, Spn PMK inh 4, NADH enzymes 2%, A340 absorber 1.2, MK inhibit 2 and Fluor 339 460 1.
Screening CCOc1c(C(N)=O)c(-c2ccccc2)c2c(=O)[nH]c3ccccc3n12 returned Spn PMK inh 7, NADH enzymes 4%, A340 absorber 1.1, MK inhibit 0 and Fluor 339 460 3.8*.
`COc1cc(CNc2ccc3c(c2)CCC3)cc(OC)c1O` gave DPM-DC inhibit inactive, Spn PMK inh 0, NADH enzymes 15%, A340 absorber 1.1, MK inhibit 44* and Fluor 339 460 1.1.
For CN1/C(=C\C(=O)C(F)F)C(C)(C)c2ccccc21 the results were DPM-DC inhibit inactive, Spn PMK inh 0, NADH enzymes 5%, A340 absorber 1, MK inhibit 32 and Fluor 339 460 1.1.
For Cc1ccc(NC(=O)c2cc(NC(=O)c3ccco3)ccc2N2CCCCC2)cc1 the results were Spn PMK inh 1, NADH enzymes 2%, A340 absorber 1.1, MK inhibit 3 and Fluor 339 460 2.1*.
For Cc1cc(NCCCCO)n2c(nc3ccccc32)c1C#N the results were Spn PMK inh 13, NADH enzymes 10%, A340 absorber 1.1, MK inhibit 6 and Fluor 339 460 3.6*.
Screening COC(=O)C1=CN(C2CC2)C=C(C(=O)OC)C1c1ccc(C(=O)OC)cc1 returned Spn PMK inh 4, NADH enzymes 2%, A340 absorber 1.1, MK inhibit 0 and Fluor 339 460 2.1*.
CC(=O)c1cc2c(cc1NC(=O)Nc1cccc(Cl)c1)OCCO2 was read as DPM-DC inhibit inactive, Spn PMK inh 0, NADH enzymes 6%, A340 absorber 1, MK inhibit 6 and Fluor 339 460 2.6*.
Screening Cc1cccn2c(=O)c3cc(C#N)c(=O)n(Cc4cccnc4)c3nc12 returned Spn PMK inh 3, NADH enzymes 5%, A340 absorber 1, MK inhibit 6 and Fluor 339 460 3.8*.
`C=CCn1c(N)c(C(=O)OC(C)(C)C)c2nc3ccccc3nc21` gave Spn PMK inh 7, NADH enzymes 5%, A340 absorber 0.98, MK inhibit 8 and Fluor 339 460 2.5*.
`CC1CN(S(=O)(=O)c2cccc(-c3cn4cccnc4n3)c2)CC(C)O1` (stereo not given) gave Spn PMK inh 4, NADH enzymes 5%, A340 absorber 1.1, MK inhibit 5 and Fluor 339 460 3.8*.
O=C1NC(c2ccncc2)Nc2ccccc21 (stereo not given) was read as DPM-DC inhibit inactive, Spn PMK inh 4, NADH enzymes 7%, A340 absorber 1, MK inhibit 4 and Fluor 339 460 2.5*.
For COc1cccc(NC(=O)c2oc3ccccc3c2NC(=O)C(C)(C)C)c1 the results were DPM-DC inhibit inactive, Spn PMK inh 6, NADH enzymes 4%, A340 absorber 1.1, MK inhibit 6 and Fluor 339 460 1.8.
For N#Cc1ccccc1Cn1c(-c2cscn2)nc2ccccc21 the results were DPM-DC inhibit inactive, Spn PMK inh 3, NADH enzymes 1%, A340 absorber 1.1, MK inhibit 0 and Fluor 339 460 1.2.
